Rows were chosen to be rich in hits. Some 11% of all compounds tested hit in one or more screens of this group.
HP1b binding inh: HP1-beta chromodomain-methylated histone interaction inhibition; P83916; AlphaScreen HP1-beta / biotin-H3K9me3 peptide binding; Potency, µM (top dose mostly 114 µM), without a hit: at the top dose activity change, negative = inhibition, most hits filed as inhibitors; 390,000 tested, 0.56% active; AID 540317; also: nearly all actives have a fitted effect of over 70% in size
Target sequence (P83916 whole entry, looked up): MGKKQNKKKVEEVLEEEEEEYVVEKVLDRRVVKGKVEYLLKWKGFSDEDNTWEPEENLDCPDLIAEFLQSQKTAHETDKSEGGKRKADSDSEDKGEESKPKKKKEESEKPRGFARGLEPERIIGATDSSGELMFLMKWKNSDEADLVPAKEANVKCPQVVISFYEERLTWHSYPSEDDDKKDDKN
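AlphaScreen: HP1-beta (50 nM) preformed 30 min with biotin-H3(1-18)K9me3 peptide (50 nM) in PBS pH 7.4, 0.01% Tween-20. Compound added for 30 min at RT, then streptavidin donor/nickel chelate acceptor beads (10 ug/mL) for 30 min.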
JMJD2A Tudor inh: JMJD2A Tudor domain (human) inhibition; 390,000 tested, 4.4% active; Potency, µM (titrated, usually from 114 µM), for the others: at the top dose activity change, negative = inhibition, actives largely listed as inhibitors; AID 504339; O75164; AlphaScreen JMJD2A-Tudor / H3K4me3 peptide binding; also: % is scaled to controls: 0 for no effect and ±100 for the full control effect; nearly all actives have a fitted effect of over 50% in size
G9a inh: blocks human histone lysine methyltransferase G9a. 350,000 tested, 8.8% active. G9a H3K9 monomethylation, AlphaScreen, 2 h. AID 504332. Potency, µM (titrated, usually from 102 µM), for the others: at the top dose activity, negative = inhibition, usual class: inhibitors. Q96KQ7; also: % is scaled to controls: 0 for no effect and ±100 for the full control effect; nearly all actives have a fitted effect of over 75% in size
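Enzyme 20 nM + cpd, 15 min RT; add b-H3K9 pep 500 nM / SAM 20 uM; 2 h RT; anti-H3K9me1 Ab 0.5 ug/mL + SA donor / anti-rabbit acceptor beads 20 ug/mL each, 10 min; AlphaScreen read.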
BAZ2B inh: blocks human BAZ2B | AlphaScreen BAZ2B-H3K14Ac peptide displacement | AID 504333 | Potency, µM (series often up to 114 µM), for inactives: at the top dose activity change, negative = inhibition, most hits filed as inhibitors | 360,000 tested, 4.4% active | Q9UIF8; also: % is scaled to controls: 0 for no effect and ±100 for the full control effect; nearly all actives have a fitted effect of over 60% in size
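AlphaScreen luminescence quantifies BAZ2B engagement of H3K14Ac peptide; the protein and biotinylated peptide are both at 50 nM final, buffer PBS pH 7.4 with 0.01% Tween-20, all steps at room temperature.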
VDR inh: inhibitors of human vitamin D receptor; P11473; VDR-SRC2-3 peptide fluorescence polarization, 2 h; Potency, µM, for the others: max response, negative = inhibition, usual class: inhibitors; 400,000 tested, 0.93% active; AID 504847; also: % is scaled to controls: 0 for no effect and ±100 for the full control effect
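VDR–SRC2-3 interaction, FP format. Cmpds 23 nl via pintool, brief spin, 2 h ambient incubation.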
PLK1 PBD block: PLK1 (human) polo-box domain binding inhibition; P53350; Plk1 PBD binding of FITC phosphopeptide, fluorescence polarization; Potency, µM, for the others: max response, negative = inhibition, hits mostly inhibitors; 360,000 tested, 2.8% active; also: series mostly up to about 57 µM; % is scaled to controls: 0 for no effect and ±100 for the full control effect; nearly all actives have a fitted effect of over 65% in size
Target sequence (P53350 whole entry, looked up, the tested form may be a part): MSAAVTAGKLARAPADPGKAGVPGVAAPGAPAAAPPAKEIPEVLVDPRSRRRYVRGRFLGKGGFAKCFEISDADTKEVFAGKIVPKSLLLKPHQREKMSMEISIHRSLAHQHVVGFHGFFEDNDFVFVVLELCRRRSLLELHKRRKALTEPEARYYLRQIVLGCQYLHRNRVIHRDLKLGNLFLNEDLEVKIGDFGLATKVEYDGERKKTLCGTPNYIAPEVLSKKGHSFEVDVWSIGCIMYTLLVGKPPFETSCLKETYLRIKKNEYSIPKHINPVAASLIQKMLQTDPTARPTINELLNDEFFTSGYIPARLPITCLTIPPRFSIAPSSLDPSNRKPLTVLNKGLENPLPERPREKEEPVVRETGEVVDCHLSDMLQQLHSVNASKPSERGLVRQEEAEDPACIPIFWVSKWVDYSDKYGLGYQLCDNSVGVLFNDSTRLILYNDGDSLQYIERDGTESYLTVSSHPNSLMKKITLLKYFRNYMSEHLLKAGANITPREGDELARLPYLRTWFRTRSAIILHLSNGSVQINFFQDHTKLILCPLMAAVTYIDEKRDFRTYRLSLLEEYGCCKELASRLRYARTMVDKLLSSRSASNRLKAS
Numbers without * were called inactive; ? = inconclusive; · = no result given; ! = not confirmed by another sample; [ ] = another dose, or the depositor's remark. Calls follow the shape of the dose curve; as a rule, active = well fitted curve in the direction sought with a large enough effect; inconclusive = small, poorly fitted or top-dose-only effect, or another doubt; inactive = no such curve, though single readings can be large; an effect the other way counts as inactive or inconclusive. Potency is read from the fitted curve at half-maximal effect.

SMILES	HP1b binding inh	JMJD2A Tudor inh	G9a inh	BAZ2B inh	VDR inh	PLK1 PBD block
CC(C)(C)c1cc(CCC(=O)NNC(=S)NC(=O)c2ccccc2)cc(C(C)(C)C)c1O	7.7%	?	28.2µM*	-34.2%	-15.7%	?
COC(=O)[C@@H]1[C@H](CCc2ccccc2)NC(=O)N(Cc2ccccc2)[C@@H]1C	0.7%	-25.4%	·	·	-3.3%	-1.1%
COc1cccc(C2c3c(oc4ccc(C)cc4c3=O)C(=O)N2CCCN2CCOCC2)c1OC (stereo not given)	43.0%	-1.3%	-17.4%[59 µM]	-13.8%	2.4%	·
CC(C)OC(=O)c1ccc(N2CCN(c3ccc(F)cc3)CC2)nc1	17.0%	?	25.5%[2.33 µM]	4.6%	?	26.7µM*
COc1ccc(OC)c(NC(=O)c2c(NCc3ccc(N(C)C)cc3)sc3c2CCCC3)c1	-25.3%	11.2µM*	12.6µM*	11.2µM*	4.2%	·
CSc1ccc2nnc(-c3ccc(C)cc3)n2n1	19.9%[57 µM]	-20.0%[57.1 µM]	·	·	24.2%	·
COc1cccc(CN2CCNC(=O)C2CC(=O)NC2CCCCC2)c1OC (stereo not given)	43.9%	-5.8%	35.5µM*	-13.7%	-13.8%	-7.7%
CC1CCN(C(=O)Cn2cc(SCC(=O)Nc3ccccc3C(F)(F)F)c3ccccc32)CC1	42.7%	-28.6%	-4.7%[59 µM]	2.7%	8.9%	·
CC1(C(=O)NS(=O)(=O)c2cccc(C#N)c2)CCN1C(=O)c1ccc(C2CCCCC2)cc1 (stereo not given)	·	·	·	·	·	-9.1%
Cc1ccc(NC(=O)CN(C)C(=O)COc2ccccc2-c2ccccc2)cc1	6.4%	-20.0%	·	·	-0.5%	-4.4%
Cc1cc(C)n(-c2ccc(C(=O)OC(C)C(=O)Nc3ccc(C(N)=O)cc3)cc2)n1 (stereo not given)	19.9%	-1.4%	79.4µM*	-0.1%	9.8%	1.6%
Cc1cc(-n2c(C)nc3ccccc3c2=O)ccc1NC(=O)C(F)(F)F	-8.5%	-5.5%	-13.6%[59 µM]	-11.9%	16.8%	·
c1csc(-c2nc(N3CCOCC3)c3ccccc3n2)c1	31.5%	9.9%	10.6%[59 µM]	17.3%	-12.3%	-5.0%
O=C(CSC1CC(=O)N(CCc2ccccc2)C1=O)Nc1cccc(Cl)c1 (stereo not given)	58.5%	18.2%	?	?	79.4µM*	?
COc1ccc(-n2cc(-c3ccc(Cl)cc3)[nH]c2=S)cc1	47.0%	0.0%	·	-2.0%	-14.5%	-2.7%
Cc1ccc(C(=O)NCCc2csc(-c3cccc(F)c3)n2)cc1C	14.1%[57 µM]	-8.9%	19.3%[59 µM]	-4.1%	8.1%	·
COc1ccc(NC(=O)C2=CC(c3ccc4c(c3)OCO4)=NS(=O)(=O)N2C)cc1	73.2%	-24.5%	?	?	8.5%	·
O=C1c2ccccc2S(=O)(=O)N1Cc1nnc(-c2ccccc2Br)o1	50.9%	-6.1%	?	-1.7%	-12.7%	-7.7%
CC(C)(C)NC(=O)CCSc1nc(-c2ccc3c(c2)OCO3)cc(C(F)(F)F)n1	51.5%	11.3%	40.4%[59 µM]	-2.6%	0.8%	·
CCN(CC)c1ccc(C=Nc2cc(C)cc(C)c2)c(O)c1	-4.4%	-19.7%	8.91µM*	8.7%	-29.5%	-9.7%
CC(C)C[C@@H](CN1CCC[C@H]1CN1C(=O)C(=O)NC[C@@H]1Cc1ccccc1)N1C[C@H](Cc2ccccc2)N(CC2CCCCCC2)C(=O)C1=O	·	·	·	·	·	-4.9%
Cc1ccc(C(=O)C2CCOC(C)(C)C2)cc1 (stereo not given)	42.2%	2.7%	5.8%	-10.5%	-17.0%	-2.0%
Cc1cccc(CCNC(=O)C2CCC(CNS(=O)(=O)c3ccccc3)CC2)c1 (stereo not given)	24.8%	2.9%	5.8%[59 µM]	-13.3%	9.4%	·
CCN1CCN(c2ncnc3c2sc(=S)n3-c2ccccc2)CC1	34.3%	-20.4%	50.1µM*	3.2%	-1.5%	-17.6%
Cc1ccc2c(c1)N(C(=O)CCC(=O)NCc1ccccc1Cl)CC(C)O2 (stereo not given)	37.5%	-22.8%	-3.9%[59 µM]	-15.8%	-3.5%	·
SMILES	HP1b binding inh	JMJD2A Tudor inh	G9a inh	BAZ2B inh	VDR inh	PLK1 PBD block
O=C(CCN1C(=O)/C(=C\c2ccccc2Cl)SC1=S)Nc1cccnc1	-20.3%	?	33.1%	?	-27.0%	-10.9%
Cn1c(SCC(=O)Nc2cccnc2Cl)nc2ccccc21	26.6%	-3.5%	·	·	-7.0%	-7.5%
CCn1c(=S)sc2c(=O)n(-c3ccccc3)c(SC)nc21	-10.6%	-23.4%	44.7µM*	-6.8%	15.1%	-9.9%
COc1ccc(Oc2ncc3nc(-c4ccccc4)c(=O)n(Cc4cccs4)c3n2)cc1	·	·	8.9%[12.7 µM]	·	-6.5%	·
Cc1[nH][nH]c(=O)c1C(c1ccccc1[N+](=O)[O-])C(C#N)C#N (stereo not given)	16.0%	-17.5%	39.8µM*	-16.7%	2.1%	-21.0%
COc1ccc(CCN2CC(C(=O)NCCc3ccc(C)cc3)CC2=O)cc1OC (stereo not given)	-12.2%	-35.2%	1.7%[59 µM]	56.2µM*!	-13.3%	-9.6%
CCn1c(=O)n(CC)c2cc(N3CCCCC3)c(NC(=O)Nc3cc(Cl)ccc3OC)cc21	19.6%	-29.7%	?	?	-4.9%	·
CC(=O)c1ccc(N2C(=O)C3C4C=CC(CC4)C3C2=O)cc1 (stereo not given)	32.5%	-1.4%	5.2%	-20.7%	12.1%	-8.6%
Clc1ccc(CN2CCCCCCC2)cc1Cl	-38.0%	28.2µM*	?	-11.6%	10.6%	-2.7%
CCN(CC)S(=O)(=O)c1cccc(-n2c(O)c(C=Nc3ccccc3C(=O)O)c3ccccc3c2=O)c1	-2.8%	-22.1%[11.4 µM]	-49.1%[59 µM]	-37.8%	-12.7%	23.8µM*
COC(=O)c1cc2oc(C)cc2n1Cc1cc(C)ccc1C	13.6%	-29.5%	?	-31.6%	-16.7%	·
COc1ccc2c(-c3ccccc3)cc(SC(C)C(N)=O)nc2c1 (stereo not given)	39.4%	-5.3%[57.1 µM]	12.6µM*	-1.5%	-29.5%	?
COc1ccc(CNC(=O)CN2CCN(S(=O)(=O)c3cc(Br)ccc3Br)CC2)cc1OC	6.2%	-27.0%	50.1µM*	-3.9%	-7.5%	0.0%
COc1ccc(N2C(=O)C(Cl)=C(Nc3c(C)n(C)n(-c4ccccc4)c3=O)C2=O)cc1	16.5%	?	8.91µM*	?	?	23.8µM*
Cc1c(Cl)ccc2c1NC(=O)C21NC(CCC(N)=O)[C@H]2C(=O)N(c3ccc(Cl)cc3)C(=O)[C@H]21 (stereo not given in full)	59.7%	-22.2%	39.8µM*	0.5%	5.4%	-13.6%
Cc1cc(C)c2c(n1)sc1c(=O)n(-c3ccccc3C(F)(F)F)nnc12	20.3%	0.0%	-29.7%[59 µM]	-8.1%	-17.0%	·
O=C(CSc1ccc2c(c1)OCCO2)N1CCN(c2ccccc2O)CC1	9.7%	-25.3%	50.1µM*	-24.7%	3.8%	-3.6%
Clc1ccccc1CN1CCN(/N=C/C=C/c2ccco2)CC1	?	44.7µM*	·	31.6µM*	-2.4%	-1.9%
O=C(NNC(=S)Nc1ccccc1Cl)c1ccccc1	9.8%	-16.0%	·	1.8%	-7.8%	-16.8%
CC(=O)N1C=Cc2c(c(C)c3c([nH]c4ccccc43)c2C)C1	·	·	-35.5%	-24.7%	·	·
CCCCC[C@H](O)/C=C/[C@H]1C(=O)C=C[C@@H]1C/C=C\CCCC(=O)O	·	·	28.5%[59 µM]	·	31.6µM*	·

Source: PubChem BioAssay
